In all, about 1,900 compounds went through this assay and about 250 (13%) were called active. About 4% were inconclusive and are not listed.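 The calls were made as follows: active = fitted curve reaches 40% rescue activity at or below the top valid dose, in every test run; inconclusive = test runs disagree, some active and some inactive; inactive = every run misses the threshold or moves the wrong way.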 Only a sample is shown. Potency and affinity values are given separately.
Assay: suppressors of statin myotoxicity in myotubes, dose response, cell-based, C2C12 myotubes, ATP luminescence, cherry pick (AID 624405);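 also: myotubes are challenged with simvastatin at 10 µM to lower ATP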
Conditions: C2C12 myotubes + simvastatin, 48 h, scaled: DMSO wells 0, geranylgeraniol wells 100; series mostly up to 19.5 µM; rescue activity (ATP increase): at the top concentration

Row | Compound | rescue activity (ATP increase)
1 | N#CC(c1ccc(Cl)cc1)c1ccc(Cl)nn1 (stereo unspecified) | 23.7% (inactive)
2 | Cc1cc(C)n(CC(=O)N2c3ccccc3Sc3ccccc32)n1 | -1.56% (inactive)
3 | O=C(COC(=O)Cc1ccccc1F)NCc1ccc(Cl)cc1 | -19.9% (inactive)
4 | CCOC(=O)C(C)C1(O)c2ccccc2-c2ncccc21 (stereo unspecified) | -4.05% (inactive)
5 | CN1C[C@H]2[C@@H](c3ccccc31)[C@@H](CO)N2Cc1ccccc1 | 5.51% (inactive)
6 | CCOc1ccc(N(CC(=O)NCc2ccco2)S(=O)(=O)c2ccc(OC)c(OC)c2)cc1 | 11.6% (inactive)
7 | CC(=O)N1c2ccc(S(=O)(=O)NCCC(=O)NCCc3ccc(C)cc3)cc2CC1C (stereo unspecified) | -9.48% (inactive)
8 | Nc1nnc(-c2ccccc2)c(-c2ccccc2)n1 | 15.7% (inactive)
9 | O=S(=O)(NC1=NCCC1)c1ccc(F)cc1 | 27.9% (inactive)
10 | C[C@@H]1CCCCO[C@@H](CN(C)S(=O)(=O)c2cccs2)[C@@H](C)CN([C@@H](C)CO)C(=O)c2cc(NC(=O)Nc3ccc(F)cc3)ccc2O1 | 2.39% (inactive)
11 | C[C@@H]1CCCCO[C@H](CN(C)C(=O)NC2CCCCC2)[C@H](C)CN([C@@H](C)CO)C(=O)c2cc(NS(=O)(=O)c3cccs3)ccc2O1 | 21.2% (inactive)
12 | Cc1cc(S(=O)(=O)Nc2nc(CN3CCOCC3)nc3sc4c(c23)CCCC4)ccc1F | -8.27% (inactive)
13 | C[C@H]1CN([C@@H](C)CO)C(=O)Cc2cc(NC(=O)Cc3ccccc3)ccc2O[C@@H]1CN(C)Cc1ccc(Cl)c(Cl)c1 | 22.2% (inactive)
14 | C[C@H]1CN([C@@H](C)CO)C(=O)Cc2cc(NC(=O)CCCCCC(=O)Nc3ccccc3N)ccc2O[C@@H]1CN(C)Cc1ccc(Cl)c(Cl)c1 | 37.1% [at 18 µM] (inactive)
15 | CC1CCCCN1S(=O)(=O)c1ccc(C(=O)Nc2sccc2C(N)=O)cc1 (stereo unspecified) | 39% (inactive)
16 | O=C(CNC(=O)c1ccc(Br)cc1)N/N=C/c1cccnc1 | 11.2% (inactive)
17 | C[C@@H]1CCCCO[C@@H](CN(C)CC2CCCCC2)[C@@H](C)CN([C@H](C)CO)C(=O)c2cc(NC(=O)Nc3ccc4c(c3)OCO4)ccc2O1 | -13.1% [at 21 µM] (inactive)
18 | C[C@@H]1CN([C@@H](C)CO)C(=O)c2cccc(NC(=O)c3nc4ccccc4s3)c2O[C@H]1CN(C)Cc1ccc(C(=O)Nc2ccccc2N)cc1 | 14.9% (inactive)
19 | C[C@@H]1CN([C@H](C)CO)C(=O)c2cc(NC(=O)Nc3ccc(C(F)(F)F)cc3)ccc2O[C@H]1CN(C)Cc1ccc(C(=O)Nc2ccccc2N)cc1 | 27.5% [at 16 µM] (inactive)
20 | C[C@@H]1CN([C@@H](C)CO)C(=O)c2cc(NC(=O)Nc3ccc(C(F)(F)F)cc3)ccc2O[C@@H]1CN(C)Cc1ccc(C(=O)Nc2ccccc2N)cc1 | 4.69% (inactive)
21 | C[C@@H]1CN([C@H](C)CO)C(=O)c2cccc(NC(=O)C3CCOCC3)c2O[C@@H]1CN(C)Cc1ccc(C(=O)Nc2ccccc2N)cc1 | 39% (inactive)

Row | Compound | rescue activity (ATP increase)
22 | C[C@@H]1CN([C@H](C)CO)C(=O)c2cccc(NC(=O)c3nc4ccccc4s3)c2O[C@@H]1CN(C)C(=O)Nc1cccc2ccccc12 | 24% (inactive)
23 | C[C@H](CO)N1C[C@H](C)[C@H](CN(C)Cc2ccc(C(=O)Nc3ccccc3N)cc2)Oc2ccc(NC(=O)Nc3ccc(C(F)(F)F)cc3)cc2C1=O | 13.2% [at 16 µM] (inactive)
24 | C[C@@H]1CN([C@@H](C)CO)C(=O)c2cccc(NC(=O)Nc3ccccc3)c2O[C@H]1CN(C)Cc1ccc(C(=O)Nc2ccccc2N)cc1 | 25.3% (inactive)
25 | C[C@H]1CN([C@@H](C)CO)C(=O)c2cc(NC(=O)Nc3ccc(C(F)(F)F)cc3)ccc2O[C@H]1CN(C)Cc1ccc(C(=O)Nc2ccccc2N)cc1 | 44.6% [at 18 µM] (inactive)
26 | O=C(O)CCC(C(=O)O)n1c(O)c(C2=c3ccccc3=NC2=O)sc1=S (stereo unspecified) | -21% (inactive)
27 | COc1ccc(C(=O)N2C[C@H]3[C@@H](c4ccccc42)[C@H](CO)N3Cc2ccccc2)cc1 | 16.5% [at 21 µM] (inactive)
28 | C[C@H]1CN([C@@H](C)CO)C(=O)c2cccc(NC(=O)Nc3ccc(C(F)(F)F)cc3)c2O[C@@H]1CN(C)S(=O)(=O)c1ccc(Cl)cc1 | -65.9% (inactive)
29 | C[C@H]1CCCCO[C@H](CN(C)C(=O)Nc2cccc3ccccc23)[C@@H](C)CN([C@@H](C)CO)C(=O)c2cc(NC(=O)Nc3ccc4c(c3)OCO4)ccc2O1 | 11.2% [at 21 µM] (inactive)
30 | COc1ccc(S(=O)(=O)N2CCN(c3ccc4nnc(-c5ccccc5)n4n3)CC2)cc1 | 30.8% (inactive)
31 | COc1ccc(-c2nc(CC(=O)O)cs2)cc1 | 7.8% (inactive)
32 | COc1ccc(-c2noc(CCCOc3ccc(Cl)cc3Cl)n2)cc1 | 4.69% (inactive)
33 | COc1ccc2sc(-c3ccccc3OC)c(-c3ccc(O)cc3)c2c1 | -11.5% (inactive)
34 | C[C@@H]1CCCCO[C@@H](CN(C)S(=O)(=O)c2ccc(F)cc2)[C@@H](C)CN([C@H](C)CO)C(=O)c2cc(NC(=O)Nc3cccc4ccccc34)ccc2O1 | -3.78% [at 21 µM] (inactive)
35 | C[C@@H]1CCCCO[C@H](CN(C)S(=O)(=O)c2cccs2)[C@H](C)CN([C@H](C)CO)C(=O)c2cc(NC(=O)Nc3ccc(F)cc3)ccc2O1 | 19.6% (inactive)
36 | C[C@H]1CN([C@@H](C)CO)C(=O)c2cccc(NC(=O)Nc3ccc(F)cc3)c2O[C@@H]1CN(C)CC1CCCCC1 | -6.58% [at 21 µM] (inactive)
37 | C[C@H]1CN([C@@H](C)CO)C(=O)c2cccc(NC(=O)Nc3ccc4c(c3)OCO4)c2O[C@@H]1CN(C)CC1CCCCC1 | 28.6% (inactive)
38 | CC(=O)c1cc(C#N)c(Oc2ccc(Cl)cc2Cl)nc1C | 17.6% (inactive)
39 | CC(=O)C1=C(O)C(=O)N(c2ccc(S(N)(=O)=O)cc2)C1c1ccccc1F (stereo unspecified) | 9.79% (inactive)
40 | C[C@@H]1CN([C@H](C)CO)C(=O)c2cc(C3=CCCCC3)cnc2O[C@@H]1CN(C)C(=O)Nc1ccc(F)cc1 | 14.7% (inactive)
41 | Cc1noc(C)c1NC(=O)Nc1ccc2c(c1)C(=O)N([C@@H](C)CO)C[C@@H](C)[C@@H](CN(C)C(=O)Nc1cccc3ccccc13)O2 | 0.347% [at 21 µM] (inactive)
42 | CC(O)CNc1nc2ccccc2n1-c1ncnc2sc3c(c12)CCC3 (stereo unspecified) | -34.9% (inactive)

Row | Compound | rescue activity (ATP increase)
43 | Oc1[nH]c2ccccc2c1C=NCC1CCCO1 (stereo unspecified) | -6.3% (inactive)
44 | CCOC(=O)C1=NN(C(=O)Cc2ccccc2)C(O)(c2ccc(Cl)cc2)C1 (stereo unspecified) | -31.4% (inactive)
45 | C[C@@H]1CN([C@H](C)CO)C(=O)Cc2cc(NC(=O)Nc3cccc4ccccc34)ccc2O[C@@H]1CN(C)Cc1ccc(C(=O)Nc2ccccc2N)cc1 | -6.86% [at 21 µM] (inactive)
46 | C[C@@H]1CN([C@@H](C)CO)C(=O)Cc2cc(NC(=O)Nc3cccc4ccccc34)ccc2O[C@@H]1CN(C)Cc1ccc(C(=O)Nc2ccccc2N)cc1 | 6.53% (inactive)
47 | C[C@@H]1CN([C@H](C)CO)C(=O)Cc2cc(NC(=O)Nc3cccc4ccccc34)ccc2O[C@H]1CN(C)Cc1ccc(C(=O)Nc2ccccc2N)cc1 | 27.3% [at 16 µM] (inactive)
48 | C[C@H]1CN([C@@H](C)CO)C(=O)Cc2cc(NC(=O)Nc3cccc4ccccc34)ccc2O[C@@H]1CN(C)Cc1ccc(C(=O)Nc2ccccc2N)cc1 | 13.8% (inactive)
49 | CCN(CC)C(=O)c1scc2c1OCCO2 | -1.7% (inactive)
50 | CC1CC(c2ccccc2)n2nc(N3C(=O)c4ccccc4C3=O)nc2N1 (stereo unspecified) | 0.638% (inactive)
51 | c1ccc(CSc2nnc(-c3ccccn3)n2-c2ccccc2)cc1 | 26.3% (inactive)
52 | Cc1nnc(SCC(=O)NCc2ccccc2)n1-c1ccccc1 | 43.2% (inactive)
53 | COc1ccc(CN(C)C[C@@H]2Oc3ccc(NC(=O)Cc4ccccc4)cc3CC(=O)N([C@H](C)CO)C[C@H]2C)cc1 | 3.11% (inactive)
54 | CC(=O)Nc1cccc(Nc2nc(-c3ccccc3F)nc3ccccc23)c1 | -35.7% (inactive)
55 | CCCC(=O)NC(=S)Nc1cccc(C(C)=O)c1 | -8.31% (inactive)
56 | CCN(C(=O)COC(=O)c1cnc(C)cn1)C1CCCCC1 | -7.24% (inactive)
57 | Cc1cc(C)c2c(c1)/C(=N/NS(=O)(=O)c1ccccc1)CCC2 | -46.4% (inactive)
58 | Cc1ccccc1N(CC(=O)NC1CCCC1)C(=O)CS(=O)CC(=O)Nc1ccc2c(c1)OCO2 (stereo unspecified) | 15.3% (inactive)
59 | CC(C)C(=O)Nc1cc(S(=O)(=O)N2CCOCC2)ccc1N1CCCCC1 | -33.9% (inactive)
60 | CC1CCN(S(=O)(=O)c2ccc3ccccc3c2)CC1 | 60.1% (inactive)
61 | OCCNCc1cccc(-c2ccccc2)c1O | 14.2% (inactive)
62 | O=C(c1ccco1)N1CCN(C(=O)c2cc3sccc3n2Cc2ccccc2)CC1 | 18% (inactive)
63 | O=C(CN(c1ccc(F)cc1)S(=O)(=O)c1ccccc1)NCc1ccco1 | 6.02% (inactive)

Row | Compound | rescue activity (ATP increase)
64 | CC(C)Oc1ccc(C(=O)NCc2ccco2)cc1 | -11.3% (inactive)
65 | O=C(NCc1ccco1)C1CCN(C(=O)c2cc3sccc3n2Cc2ccc(F)cc2)CC1 | 36.2% (inactive)
66 | CCN1CCN(c2ccc(NC(=O)Cc3ccccc3)cc2)CC1 | -4.12% (inactive)
67 | O=S(=O)(c1cccc2nsnc12)N1CCOCC1 | 28.7% (inactive)
68 | COc1ccc(NC(=O)Nc2ccc3c(c2)C(=O)N([C@H](C)CO)C[C@@H](C)[C@@H](CN(C)Cc2ccc(C(F)(F)F)cc2)OCCCC[C@@H](C)O3)cc1 | -2.15% (inactive)
69 | CCC(C)(NC(=O)CNC(C)=O)C(=O)NC1CCCCC1 (stereo unspecified) | 1.71% (inactive)
70 | COc1ccc(C#Cc2cnc3c(c2)C(=O)N([C@@H](C)CO)C[C@@H](C)[C@H](CN(C)C(=O)Nc2cccc(OC)c2)O3)cc1 | 17.4% (inactive)
71 | CCOC(=O)c1ccc2c(c1)nc(COc1ccc(OC)cc1)n2CC | -4.99% (inactive)
72 | CCOCCn1c(COc2ccccc2)nc2ccccc21 | 17.6% (inactive)
73 | O=C(CCCCCn1c(=O)[nH]c2ccsc2c1=O)NCc1ccc(F)cc1 | 1.05% (inactive)
74 | CCc1ccc(NC(=O)c2cc(-c3cccs3)on2)cc1 | -4.74% (inactive)
75 | CCOC(=O)/C=C(\C)Nc1cc(C)nn1-c1ccccc1 | 10.6% (inactive)
76 | C[C@@H]1CN([C@H](C)CO)C(=O)c2cc(NC(=O)Cc3cn(C)c4ccccc34)ccc2O[C@H]1CN(C)S(=O)(=O)c1cccs1 | 14.4% (inactive)
77 | O=C(NCc1ccco1)C(c1ccc(F)cc1)N(Cc1cccnc1)C(=O)Cn1nnc2ccccc21 (stereo unspecified) | -5.93% (inactive)
78 | C[C@@H]1CN([C@H](C)CO)C(=O)Cc2cc(NC(=O)CCCCCC(=O)Nc3ccccc3N)ccc2O[C@H]1CN(C)Cc1ccc(C(F)(F)F)cc1 | 40.4% (inactive)
79 | C[C@@H]1CN([C@H](C)CO)C(=O)Cc2cc(NC(=O)CCCCCC(=O)Nc3ccccc3N)ccc2O[C@@H]1CN(C)Cc1ccc(C(F)(F)F)cc1 | 11% [at 16 µM] (inactive)
80 | C[C@@H]1CN([C@@H](C)CO)C(=O)Cc2cc(NC(=O)CCCCCC(=O)Nc3ccccc3N)ccc2O[C@H]1CN(C)Cc1ccc(C(F)(F)F)cc1 | 16% (inactive)
81 | C[C@@H]1CN([C@@H](C)CO)C(=O)Cc2cc(NC(=O)CCCCCC(=O)Nc3ccccc3N)ccc2O[C@@H]1CN(C)Cc1ccc(C(F)(F)F)cc1 | 13.1% [at 21 µM] (inactive)

— PubChem BioAssay AID624405 (Broad Institute, 2012)
